From PubChem
BJeLR lethal = MLPCN primary cell-based screen for lethality selective to Ras in HRASV12 cells | BJeLR (HRASV12) viability, CellTiter-Glo ATP luminescence, 48 h | inhibition, % (concentration not given with the values) | 300,000 tested, 0.17% active | AID 1554, 2009; in the data active = inhibition above about 50%; inconclusive = no clear call, values can overlap the other calls
Anthrax LF prot = Bacillus anthracis LF protease inhibitors, primary screen, biochemical, multiplex microsphere, MLPCN library; Lethal factor (Bacillus anthracis), P15917; AID 588501, 2011; inhibition, % at 10 µM; 360,000 tested, 0.12% active; multiplex microsphere protease cleavage assay; note: plate controls were buffer without enzyme for full effect and enzyme alone for no effect
BoNT F protease = BoNT/F light chain protease inhibitors, primary screen, biochemical, flow cytometry, MLPCN library | 360,000 tested, 0.22% active | Multiplex microsphere protease cleavage assay | inhibition, % at 10 µM | Botulinum neurotoxin type F light chain protease (Clostridium botulinum); in the data active = inhibition above about 35%, passing the limit was not always enough; inconclusive = no clear call, values can overlap the other calls; note: plate controls were buffer without enzyme for full effect and enzyme alone for no effect
SARS 3CLpro inh = SARS-CoV 3CLpro protease inhibitors, primary screen, biochemical, quenched FRET; Replicase polyprotein 1ab (Severe acute respiratory syndrome coronavirus), P0C6X7; recombinant SARS-CoV 3CLpro, quenched FRET peptide cleavage; inhibition, % at 6 µM; 290,000 tested, 0.14% active; AID 1706, 2009; in the data active = inhibition above about 12%
Autofluor counter = counter-screen for toxin protease inhibitors: compound fluorescence. 360,000 tested, 3.1% active. AID 624483. compound autofluorescence counterscreen, microsphere flow cytometry; stronger effect = higher value. fluorescence intensity (test concentration not listed); in the data active = fluorescence intensity above about 16000; inconclusive = no clear call, values can overlap the other calls
BoNT-A LC inh2 = BoNT/A light chain protease inhibitors, primary screen, biochemical, flow cytometry, MLPCN library | Botulinum neurotoxin type A light chain protease (Clostridium botulinum A str. ATCC 3502) | multiplex microsphere protease substrate cleavage | inhibition, % at 10 µM | 360,000 tested, 0.17% active; note: plate controls were buffer without enzyme for full effect and enzyme alone for no effect
* hit, by the source's call; ? = inconclusive; / = no result shown. This is a sample that favours compounds with a hit; in the whole collection about 3.6% have one here. Cut-off read from the data, not from the text of the source, unless noted: active = inhibition above about 30%; inconclusive = no clear call, values can overlap the other calls; inactive = below that.

SMILES	BJeLR lethal	Anthrax LF prot	BoNT F protease	SARS 3CLpro inh	Autofluor counter	BoNT-A LC inh2
COc1ccc2occ(C(=O)c3cccs3)c2c1	8.3	-2.6	-5.9	3.0	24929*	-1.9
O=C(COC(=O)c1cccs1)Nc1cccc(S(=O)(=O)N2CCCCC2)c1	/	-1.2	0.0	/	3899	0.3
COc1ccccc1-n1c(SCC(=O)N2CCOCC2)nc(O)cc1=O	5.8	-2.5	-3.6	2.6	6167	-0.9
CC(C)N(Cc1ccccc1)C(=O)CN1C(=O)c2ccccc2C1=O	-7.4	-9.6	7.4	1.3	4105	-0.2
N#C/C(=C/c1ccc(N2CCCCC2)o1)C(=O)Nc1ccc(Cl)cc1	6.0	-1.3	36.5*	-8.2	17947*	-1.1
N#C/C(=C\C=C\c1ccccc1)C(=O)Nc1ccccc1	-8.0	1.0	-0.6	-6.1	2676	-0.1
Cc1c(Cl)ccc2c1NC(=O)[C@]21N[C@@H](Cc2ccccc2)[C@H]2C(=O)N(c3ccc(F)cc3)C(=O)[C@H]21	7.0	-2.5	-1.4	0.8	23930*	?
NC(=O)Cn1cnc2c(nnn2-c2ccc(F)cc2)c1=O	-2.1	8.1	-23.2	-0.1	3083	-1.1
CC(C)(Oc1ccc(Cl)cc1)C(=O)OCC(=O)Nc1ncc(Cl)cc1Cl	-1.2	-4.9	-0.6	0.1	22776*	0.4
Cc1cc(C)nc(SCC(=O)c2c(N)n(C)c(=O)n(C)c2=O)n1	-0.2	1.6	0.5	0.8	23309*	?
COc1ccc(Nc2cc(C)nc(N)n2)cc1	-3.6	1.5	?	-1.7	4666	1.8
CN(CCC#N)C(=O)COC(=O)c1cc(Cl)cc(Cl)c1N	-2.8	0.9	-4.3	4.6	3589	-0.1
O=C(Nc1ccccc1-c1nnc(SCc2ccccc2)o1)c1ccccc1	1.5	0.7	-5.9	2.6	11346	-2.5
Cn1ccnc1SCC(=O)c1c(N)n(C)c(=O)n(C)c1=O	/	-4.6	0.6	/	3313	-0.3
COCCNC(=O)CCC1CCN(Cc2ccc(-c3ccccc3)cc2)CC1	-4.9	3.1	?	-1.6	4021	?
CN(C)c1ccnc(SCc2ccccc2Cl)c1C#N	12.6	-1.9	-9.5	-2.6	22367*	-6.1
COC(=O)NC1(C(F)(F)F)C(=O)NC(C)=C1C(=O)OC (stereo not given)	2.9	5.2	2.8	-1.4	5452	0.9
COc1ccccc1C(=O)Nc1ccc2c(c1)OCO2	-7.8	-1.0	-1.5	-2.0	23284*	1.2
Cc1c(C(=O)NCc2cccc(C(F)(F)F)c2)sc(=O)n1Cc1ccc(C(=O)N(C)C)cc1	/	-0.2	0.6	/	5690	0.3
O=C(Nc1ccc2oc(-c3ccncc3)nc2c1)c1cccs1	-5.3	1.1	9.2	-9.0	3262	-0.3
CN(C)CCCNC(=O)c1ccccn1	-0.5	0.9	-4.3	2.0	16671*	-0.7
O=C(Nc1ccc2c(c1)OCCO2)C1CCN(S(=O)(=O)c2ccc3c(c2)OCCO3)CC1	-4.8	-0.9	-1.9	6.5	21484*	2.3
O=C(c1cc(-c2ccccc2O)on1)N1CCc2ccccc2C1	-4.5	0.3	-3.5	-2.6	6115	0.4
CCOC(=O)c1sc(NC(=S)NC(=O)c2ccccc2)nc1C	5.4	-3.4	-5.4	4.4	4291	-0.8
CCN(C(=O)COC(=O)c1cc2ccccc2cc1OC)c1c(N)n(Cc2ccccc2)c(=O)[nH]c1=O	/	-6.2	-8.1	/	2660	0.3
SMILES	BJeLR lethal	Anthrax LF prot	BoNT F protease	SARS 3CLpro inh	Autofluor counter	BoNT-A LC inh2
COc1cc2c(cc1OC)CN(S(=O)(=O)/C=C/c1ccccc1)CC2	3.0	3.8	39.9*	4.3	3399	-0.3
O=C(c1ccncc1)N1CCN(S(=O)(=O)c2cccc(Cl)c2)CC1	3.5	0.9	-6.1	/	6486	1.1
N#Cc1nc(-c2ccco2)oc1NCCCN1CCOCC1	-2.2	-9.4	-0.4	-1.0	22603*	0.4
CSc1ccc(COC(=O)c2cc([N+](=O)[O-])ccc2N2CCOCC2)cc1	55.8*	0.9	-2.7	/	5358	2.9
O=C(CSc1ccccn1)N1CCN(c2ccc(Cl)cc2)CC1	4.3	-1.0	2.6	-2.7	21847*	?
CCOC(=O)c1cnc(-n2nc(C)cc2C)nc1N1CC(C)OC(C)C1 (stereo not given)	2.6	-1.6	0.8	1.0	21874*	2.9
CCOc1cc2[nH]c(=S)n(Cc3ccc(C(=O)NCCCOC)cc3)c(=O)c2cc1OCC	-7.5	4.0	25.8	-4.9	3699	-0.7
CC1=C(C(=O)N2CCCCCC2)CC(CC(=O)NC2CCCCC2)C(=O)N1Cc1ccc(F)cc1 (stereo not given)	/	-5.7	0.6	/	6484	-0.6
O=C(O)C1C2C=CC(C2)C1C(=O)Nc1cccc(F)c1 (stereo not given)	7.0	-1.0	-3.7	-2.0	22384*	-1.3
Cc1nc(SCc2ccc(C(=O)O)cc2)c2c(C)c(C)sc2n1	-7.0	0.4	-1.6	-1.5	4254	-0.1
CCCOc1ccc(N2C(=O)CC(N(C(=O)c3ccco3)c3ccc(OCCC)cc3)C2=O)cc1 (stereo not given)	-0.5	-2.4	-5.4	-0.8	16880*	?
Cc1cccc(CCNC(=O)C2CCC(=O)N(Cc3ccccc3F)C2)n1 (stereo not given)	-3.3	-2.0	-0.8	-1.4	6124	0.0
COc1ccc(CNC(=O)/C=C/c2cc([N+](=O)[O-])ccc2OC(F)F)cc1OC	8.3	-13.2	15.0	-3.1	18771*	?
O=C(O)CC1(O)C(=O)N(Cc2ccccc2)c2ccccc21 (stereo not given)	-4.2	-1.9	-2.9	-1.8	2603	-0.7
COC(=O)c1ccc(C(=O)OC)c(NC2=NS(=O)(=O)c3ccccc32)c1	4.6	-7.0	-2.2	2.3	23866*	-1.6
CCCn1cc(S(=O)(=O)c2ccc(F)cc2)c(=O)c2cc(OCC)ccc21	-2.6	-0.1	-1.2	1.7	6495	-0.3
CCOc1ccc(C)cc1S(=O)(=O)N1CCCCC1	0.8	-0.4	0.4	5.4	21517*	?
COc1cc(NC(C)C(=O)N2CC(C)OC(C)C2)cc(OC)c1 (stereo not given)	0.2	-3.4	?	-1.0	4678	-0.1
COc1ccccc1CCNC(=O)C(=O)Nc1cc2c3c(c1)CC(=O)N3CCC2	1.1	2.3	7.2	/	4015	1.9
Cc1nc(C(=O)Nc2cc(Cl)ccc2Cl)nn1-c1cc(OC(C)C)c(Cl)cc1Cl	-1.0	-1.0	1.2	-6.8	24341*	-0.6
Cc1cccn2c(=O)c(/C=C(\C#N)S(=O)(=O)c3ccccc3)c(N3CCC(C(N)=O)CC3)nc12	-10.8	1.0	5.9	-1.9	18714*	4.6
CN(C)CC(=O)c1ccc(-c2ccccc2)cc1	8.4	1.2	1.5	2.7	20222*	1.2
